Measurements published in PubChem BioAssay AID624330 (Southern Research Specialized Biocontainment Screening …, 2012).
The whole screen tested about 340,000 compounds, of which about 2,100 (0.62%) were called active.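 How the source made its calls: active means first-screen hits whose inhibition reached a set limit at any dose in the follow-up dose series; inconclusive means inhibition above the set first-screen limit but never retested; inactive means the rest.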 Only a sample is shown. Entries with a potency or affinity are not part of this list.

Biological target: Rac GTPase-activating protein 1 (Homo sapiens) (UniProt Q9H0H5)
Sequence (Q9H0H5 whole entry, looked up): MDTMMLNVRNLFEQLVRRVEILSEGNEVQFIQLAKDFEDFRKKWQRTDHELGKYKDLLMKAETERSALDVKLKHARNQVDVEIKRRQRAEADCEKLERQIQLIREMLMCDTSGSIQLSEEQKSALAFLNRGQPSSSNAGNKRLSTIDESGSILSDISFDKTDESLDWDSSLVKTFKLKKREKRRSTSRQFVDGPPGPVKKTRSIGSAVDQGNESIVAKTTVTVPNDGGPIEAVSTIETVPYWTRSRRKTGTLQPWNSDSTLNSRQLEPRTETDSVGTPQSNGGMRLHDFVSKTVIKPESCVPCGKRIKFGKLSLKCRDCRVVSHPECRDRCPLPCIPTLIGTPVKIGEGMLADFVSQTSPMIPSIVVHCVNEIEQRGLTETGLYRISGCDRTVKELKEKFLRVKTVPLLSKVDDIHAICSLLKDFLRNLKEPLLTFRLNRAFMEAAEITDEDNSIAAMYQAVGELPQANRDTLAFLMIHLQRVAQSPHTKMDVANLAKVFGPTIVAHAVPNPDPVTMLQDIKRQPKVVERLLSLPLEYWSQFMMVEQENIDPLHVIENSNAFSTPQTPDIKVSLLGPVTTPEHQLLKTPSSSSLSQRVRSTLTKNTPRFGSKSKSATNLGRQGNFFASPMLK
Assay: MgcRacGAP GTPase-activating activity inhibitors, confirmation, biochemical, ADP Hunter fluorescence, primary and confirmatory (AID 624330);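 further: fluorescence reports GDP produced by GAP-driven GTP hydrolysis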
Settings: MgcRacGAP-stimulated Rac1 GTP hydrolysis, at 30 µM, hits give high values, GST-tagged Rac1 F28L mutant substrate

inhibition, inactive:
Cc1cccc(-c2nc(C#N)c(N3CCC(C)CC3)o2)c1 -3.59%, COc1ccccc1/C=N/NC(=O)CC(=O)Nc1ccc(Cl)c(Cl)c1 3.66%, Cc1ccc(S(=O)(=O)NCCC(=O)N2CCN(Cc3ccccc3)CC2)cc1 -1.47%, Cc1ccc(C(=O)OCC(=O)NCc2cccs2)c(C)c1 6.37%, Cc1ccc(Oc2ccccc2NC(=O)CSCC(=O)Nc2cc(C)on2)cc1 3.22%, COc1ccc(NC(=O)NN2CCN(C)CC2)cc1 2.87%, COc1ccc(S(=O)(=O)N2CCN(C(C)C(=O)Nc3ccc(C(C)C)cc3)CC2)cc1 (centres undefined) 5.24%, CN1CCN(CC(=O)Nc2ccccc2C(F)(F)F)CC1 28.9%, CN1CCN(CCNC(=O)Nc2ccccc2C(F)(F)F)CC1 -0.21%, CC1Cc2ccccc2N1C(=O)CSc1nc2ccccc2s1 (centres undefined) 11.8%, CC(C)=NNC(=O)CN1C(=O)NC2NC(=O)NC21 (centres undefined) 6.56%, CC1(C)C2CCC(CN)C1C2 (centres undefined) 5.66%, Cc1nnc2sc(SCC(=O)Nc3cccc(Cl)c3)nn2c1=O 5.95%, COCC(C)n1c(C)cc(C(=O)CSc2nnnn2-c2ccc(O)cc2)c1C (centres undefined) 6.49%, Cc1cc(/C=C2\NC(=S)N(C)C2=O)ccc1N1CCCC1 22.4%, COc1cc(/C=C2\NC(=S)N(C)C2=O)ccc1OCc1ccccc1F -3.41%, O=C(NN=Cc1ccccc1C(=O)O)c1ccc(NS(=O)(=O)c2cccs2)cc1 5.61%, O=C(Cn1ccccc1=O)Nc1ccc(Cl)c(S(=O)(=O)N2CCCCC2)c1 1.69%, Fc1ccc(-c2csc(-c3cccnc3)n2)cc1F 7.05%, Fc1ccccc1-c1csc(-c2cccnc2)n1 -4.78%, NC(=O)c1cc(-c2csc(-c3cccnc3)n2)ccc1O 18.7%, c1ccc(-c2csc(-c3cccnc3)n2)cc1 9.56%, COc1ccc(NC(=O)Nc2cccc3c2O[C@H](CN(C)S(=O)(=O)c2c(C)noc2C)[C@@H](C)CN([C@H](C)CO)C3=O)cc1 6.8%, Fc1ccc(-n2cnnn2)c(F)c1 3.22%, CCCOc1ccc(C(=O)Nc2ccc(N3CCN(C(=O)c4ccco4)CC3)cc2)cc1 3.27%, CCC(C)[C@H](NC(=O)[C@@H]1Cc2ccccc2CN1)C(=O)Nc1ccc2c(c1)OCO2 (some centres undefined) -13.9%, COc1cc(/C=C/C(=O)OCC(=O)Nc2cc(S(=O)(=O)N3CCCC3)ccc2Cl)cc(OC)c1OC -3.8%, CCN(CC)c1ccc(S(=O)(=O)N2CCOCC2)cc1NC(=O)COC(=O)/C=C/c1ccc(C)o1 2.13%, COc1cccc(NC(=O)CN(C)C(C)C(=O)Nc2ccc(S(=O)(=O)N3CCCC3)cc2)c1 (centres undefined) -2.38%, COc1cc(/C=C/C(=O)OCC(=O)Nc2ccc(C)c(S(=O)(=O)N3CCCCC3)c2)ccc1O 13.2%, CCN(CC(=O)Nc1cccc(S(=O)(=O)N2CCCC2)c1)CC(=O)Nc1ccccc1OC 2.96%, COc1cccc(/C=C/C(=O)OCC(=O)Nc2cc(S(=O)(=O)N3CCOCC3)ccc2C)c1 2.2%, CCN(CC)c1ccc(S(=O)(=O)N2CCOCC2)cc1NC(=O)COC(=O)/C=C/c1ccccc1 -3.02%, COc1cccc(/C=C/C(=O)OCC(=O)Nc2ccc(S(=O)(=O)N3CCCC3)cc2)c1 1.91%, C=CCn1c(C(C)C)nc2ccccc21 4.59%, O=C1CN(C(=O)COC(=O)CCc2ccccc2O)c2ccccc2N1 1.54%, N#CC1(N2CCN(C(=O)c3ccccc3)CC2)CCCCC1 8.68%, Clc1ccc(N2CCN(c3ncnc4c3oc3ccccc34)CC2)cc1 -2.02%, CCC(=O)Nc1cccc(C(=O)OCc2cccc([N+](=O)[O-])c2)c1 5.63%, Cc1cc(C(=O)Nc2c(C)n(C)n(-c3ccccc3)c2=O)on1 11.2%, O=C(c1ccc(F)cc1F)N1CCN(S(=O)(=O)c2ccc3c(c2)OCCO3)CC1 7.11%, COc1cc2cnc(CCO[C@H]3CCCCO3)cc2cc1OC 7.49%, COc1ccc(NC(=O)Cc2ccsc2)cc1S(=O)(=O)N1CCOCC1 -4.48%, Cc1ccc(-c2onc3ccc(C4OCCO4)cc23)cc1 12.2%, CSc1ccccc1NC(=O)NCCCl -4.18%, CCCN1CCN(CCCNC(=O)C(CC)n2nc(C)n3c(cc4occc43)c2=O)CC1 (centres undefined) 10.2%, O=C(CCl)Nc1sccc1C(=O)c1ccccc1 11.5%, CCOc1ccc(C2Nc3ccc4ccccc4c3-c3c2c(=O)oc2ccccc32)cc1 (centres undefined) 5.67%, CC(=O)CCc1c(C)nc2ccc(C(=O)O)cc2c1Cl -3.43%, Cc1nc2ccc(C(=O)O)cc2nc1C 8.31%, Cc1cc(C)nc(NC2=NCCN2C(=O)NC2CCCCC2)n1 1.52%, Nc1ncnc2c1ncn2[C@@H]1O[C@H](CNCc2ccccc2OCc2ccc(Cl)cc2Cl)[C@@H](O)[C@H]1O 6.96%, COc1ccccc1/C=N/NC(=O)c1ccc(NC(=O)c2ccccc2Br)cc1 1.59%, Cc1ccc(NC(=O)NC(=O)CSc2n[nH]c(N)n2)c(C)c1 -33.7%, Cc1oc(-c2nc3ccccc3n2C)cc1C(=O)c1ccccc1 -4.53%, O=C(O)c1cc(NCc2ccc3c(c2)OCO3)ccc1N1CCOCC1 12.2%, O=C(CN1CCN(Cc2ccc3c(c2)OCO3)CC1)Nc1ccc(N2CCOCC2)cc1 -4.89%, O=C(O)c1ccc(NCc2ccc3c(c2)OCO3)cc1 7.49%, CC(=O)N1CCN(c2ccc(NC(=O)c3ccc4c(c3)OCO4)cc2)CC1 9.85%
